Assay results: PubChem BioAssay AID687012 (National Center for Advancing Translational Sciences (NCATS), 2013)
Calls of active or inactive are those of the source.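 How the source made its calls: active means significant rise in the time treated SMA model mouse pups take to turn upright when laid on their backs; inactive means no significant rise in righting time.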

Assay: Extended Characterization of SMN2 Inhibitors: Righting Time Studies
Settings: SMNdelta7 SMA mice, 50 mg/kg ip
Source text: Spinal muscular atrophy (SMA) is caused by insufficient levels of the survival motor neuron protein SMN. The SMN locus on chromosome 5q13 contains two inverted copies of SMN called SMN1 and SMN2 which are 99% identical at the amino acid level. SMN1 is a fully functional protein and SMN2 skips exon 7 90% of the time. Skipping of exon 7 produces non-functional protein product. 10% of the SMN2 protein includes exon 7 and is fully functional. In the SMA disease state, mutations in the SMN1 locus are the cause of the disease state. Because only 10% of SMN2 is of the fully functional form, it is not sufficient to overcome the deficiency produced by the loss of the SMN1 product. A therapy that either increase the amount of SMN2 product made or to increase the inclusion of exon 7 has been proposed for the treatment of SMA. We have previously filed a probe report and have now done further SAR and further characterized the resulting compounds in mice studies. Here we tested the new compound to see if there was an improval in righting time when administered to SMNdelta7 SMA mice. NIH Chemical Genomics Center [NCGC] NIH Molecular Libraries Probe Production centers Network [MLPCN] MLPCN Grant: R03 MH084179 Assay Submitter (PI): Elliot Androphy […]
In the case of `O=C(O)C1CCN(c2ncc(-c3ccc4c(c3)OCCCO4)s2)CC1`, the outcome is reported as “active; yes”.
